Experimental data reported in the supplement of paper PMC6555819.

Assays:
Test in all cases: PBM binding z-score (relative to random genomic background probes); higher = stronger binding; sequences stand for … in GC…GCGATTGACAGCGTAGAATGAAGG
[1] = tested on: RARb homodimer (NR concentration 270 nM)
Outline: (§1)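 Random background probes are the reference for binding z-scores. These scores derive from regression-normalized fluorescence on custom Agilent 4×180K protein-binding microarrays incubated 1 h with ligand-free nuclear receptor dimers. Binding was detected with antibodies against each partner (one per run).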

[2] = tested on: RARg:RXRa (NR concentration 270 nM, RXRa partner concentration 90 nM)
Outline: as §1

[3] = tested on: RARg homodimer (NR concentration 270 nM)
Outline: as §1

[4] = tested on: RXRa DBDmut IVT, anti-RXR (DBD mutation: RXRa K156A/R161A, NR concentration 90 nM)
Outline: as §1

[5] = tested on: RXRa homodimer (NR concentration 180 nM)
Outline: as §1

[6] = tested on: THRa:RXRa (NR concentration 90 nM, RXRa partner concentration 90 nM)
Outline: as §1

[7] = tested on: THRa homodimer (NR concentration 90 nM)
Outline: as §1

[8] = tested on: VDR homodimer (NR concentration 270 nM)
Outline: as §1

| Sequence | PBM binding z-score [1] | PBM binding z-score [2] | PBM binding z-score [3] | PBM binding z-score [4] | PBM binding z-score [5] | PBM binding z-score [6] | PBM binding z-score [7] | PBM binding z-score [8] |
| --- | --- | --- | --- | --- | --- | --- | --- | --- |
| TCAGATAGGTGAAGGTAACTCAGGTACGCAGTCG | 0.689 | 0.578 | 0.814 | 1.22 | 1.08 | 1.17 | 0.217 | 0.382 |
| GCTGCTAGGTCAGGTTGGTTAGCTAACGGGTACG | 2.43 | 2.43 | 3.37 | 0.744 | 0.769 | 1.77 | 0.549 | 0.682 |
| AGAATGCGGTTATACGTAGATCAGGGAAGAAAGT | -0.25 | 0.0152 | -0.0583 | -0.501 | 0.067 | -0.31 | -0.634 | -0.661 |
| TGTGCTAGGTCAGTTGGTCAGCTAACGAGCTGCC | 2.66 | 2.6 | 3.48 | -0.535 | 0.793 | 1.14 | -0.0529 | -0.504 |
| GCATATGGGTAATACAAGGTGAAAGTCCGATTGT | 0.725 | 0.405 | 0.402 | 0.208 | 0.486 | 3.98 | 0.841 | 0.115 |
| ATCGAAAGGTCGACGTGAGTATAGAGAAAGGGAA | 2.07 | 3.93 | 3.91 | 1.34 | 3.94 | 1.79 | -0.87 | 0.464 |
| TATACAGGGCCAAAGGCCAGAGTACGAATGTCGA | 1.12 | 1.16 | 1.47 | -0.775 | 0.74 | -0.149 | -0.814 | 0.291 |
| TAGCCTAGGTCATTCAAGGGCCAGTATAGAAAGC | 3.38 | 5.84 | 4.64 | 1.71 | 3.14 | 4.3 | 0.514 | 1.25 |
| ATCTCTAGGTAAAGTTCAGTAAAAGATCGATAGA | 2.39 | 2.22 | 2.74 | 1.27 | 1.18 | 1.23 | 0.183 | 2.13 |
| CAAACTAGGACAAGAGGTCAAAGTCCGCTTCCCG | 4.38 | 5.63 | 4.63 | 2.33 | 6.3 | 3.92 | 1.89 | 4.42 |
| AGTCAAACTTCACTAGGTAACGTAAGATTCAGCT | -0.374 | 0.121 | 0.346 | 0.238 | -0.0168 | 0.342 | 0.203 | -0.395 |
| CGAACGAGGGCTTGAGTTGATAGCAAATGCCGAT | -0.757 | -0.238 | -0.288 | 0.344 | -0.152 | -0.359 | -0.618 | -0.163 |
| CTTACTGGGCCAAAAAGGTCATTGATGCCGATAA | 4.5 | 4.8 | 4.65 | 1.08 | 5.37 | 3.21 | 0.313 | 2.72 |
| ATCGAAAGGTCGACGAAGTGAGTATACACCGTTT | 2.14 | 3.86 | 3.83 | 0.645 | 3.75 | 1.79 | -0.48 | 0.3 |
| TGGCAAAGTTCAAAGGTAACGTAAGTATCCACAC | 4.03 | 6.21 | 5.81 | 4.22 | 7.78 | 3.41 | -0.0262 | 4.04 |
| ACTATGAGTTGAGACGAGGGCAACCGATAGGTTG | 1.27 | 1.15 | 1.14 | 0.701 | 0.821 | 3.63 | 0.024 | 0.979 |
| CCTACAGGGCCATTCAGAGGTCATTGATCATATG | 4.27 | 5.34 | 3.29 | 1.85 | 3.85 | 3.38 | 1.34 | 4.16 |
| CGAACGAGGGCATGAGTTTATAGCAAATGCCGAT | 1.15 | 1.31 | 1.81 | 3.01 | 1.07 | 1.42 | 0.067 | 4.17 |
| AGAATGAGGTTATTAAGATCAAGGAATTGCGGTC | 0.762 | 1.21 | 0.86 | 2.05 | 1.86 | 2.13 | 0.766 | 1.61 |
| TCGAGTAGGTTAGGCGCATTCAGAATGGCGTCGA | -0.314 | -0.45 | -0.527 | -0.0106 | -0.118 | -0.415 | -0.996 | -0.809 |
| TCATATAGGTAAATGCTAGGCGAAAGTCCGATCT | -0.15 | 0.217 | 0.256 | 1.43 | 0.556 | 0.231 | 0.0597 | 0.181 |
| ATCTCTAGGTAAAGTTCAGTGCAAGATCGATAGA | 2.68 | 2.49 | 2.87 | 1.39 | 1.4 | 1.5 | 0.256 | 2.47 |
| CGGCAAAGTTCAAGGTAACGTAACAGAAAGCAGC | 3.52 | 5.32 | 6.01 | 4.49 | 4.62 | 2.79 | 0.581 | 2.71 |
| AGTCAAAGTTCAGGACGCGGTAACGTAAAGCACG | 3.04 | 4.4 | 4.94 | 2.98 | 2.78 | 2.74 | 1.23 | 1.79 |
| AATACAGGGTCATCGTAGGCCAGAGCACGCACAG | 3.55 | 5.92 | 5.24 | 3.61 | 6.36 | 4.52 | 1.4 | 3.18 |
| GGAACGAGGGCATAGTTGATAGCATCTGTCGACG | 0.536 | 0.949 | 1.22 | 2.25 | 1.02 | 0.72 | -0.185 | 1.18 |
